CHT PAM – allosteric activators of human choline transporter CHT; Q9GZV3; CHT-expressing cells, membrane potential dye, choline EC20; stronger effect = higher value; LV-AA mutant CHT in HEK293 cells; B-score at 10 µM; 310,000 tested, 0.49% active;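 active means initial fluorescence not abnormally high and integrated response B-score, plate-corrected, over 3 SD above library mean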
CHT inh – inhibits the human high affinity choline transporter; B-score at 10 µM; 310,000 tested, 0.86% active; AID 488975; Q9GZV3; CHT-expressing cells, membrane potential dye, choline response; stronger effect = lower value;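 active means B-score over 3 SD under the library average, and starting fluorescence ratio not unusually high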;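 further: choline stimulus applied at its EC90 after an EC20 pre-addition; B-score computed on integrated fluorescence ratio after choline addition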
TAG inh – inhibitors of triacylglycerol accumulation | inhibition, % at 12.5 µM | 230,000 tested, 0.66% active | H9c2 cells, Nile Red lipid (TAG) fluorescence; cells loaded with 200 µM oleic acid;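 active means pattern-corrected inhibition of lipid staining of at least 50% with the nuclear-stain viability signal not falling by more than 50%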;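 further: 0% = DMSO wells and 100% = triacsin C control wells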
Kir21 block – inhibitors of mouse Kir2.1 inward-rectifier potassium channel. P35561. HEK293-Kir2.1, FluxOR thallium flux fluorescence; stronger effect = lower value. B-score at 10 µM. 310,000 tested, 0.85% active. AID 1672;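 active means fluorescence ratio B-score at or below minus 3 SD of library scores, with starting-brightness B-score within 2 SD, cut at about -4.2 in these data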;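 further: channel flux triggered by added potassium and thallium sulfate stimulus; B-score of peak minus minimum fluorescence over baseline after thallium stimulus; more negative B-score means stronger Kir2.1 block with less thallium influx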
Target sequence (P35561 whole entry, looked up): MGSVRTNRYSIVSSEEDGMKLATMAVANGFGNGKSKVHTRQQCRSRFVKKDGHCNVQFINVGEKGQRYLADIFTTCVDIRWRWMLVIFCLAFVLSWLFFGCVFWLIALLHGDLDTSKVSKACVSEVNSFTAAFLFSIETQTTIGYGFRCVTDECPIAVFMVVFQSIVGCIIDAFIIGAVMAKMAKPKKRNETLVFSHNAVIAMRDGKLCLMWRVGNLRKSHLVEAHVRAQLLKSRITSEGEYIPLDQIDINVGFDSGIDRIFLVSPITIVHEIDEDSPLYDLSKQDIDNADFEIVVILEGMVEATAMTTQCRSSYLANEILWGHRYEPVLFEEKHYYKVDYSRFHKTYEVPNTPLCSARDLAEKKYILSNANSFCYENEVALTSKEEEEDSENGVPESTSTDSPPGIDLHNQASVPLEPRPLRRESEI
CHT inh conf – confirmation of human choline transporter CHT inhibitors; CHT-expressing cells, choline membrane potential dye; LV-to-AA substituted CHT, HEK293 cells; AID 493221; 2,400 tested, 70% active; CHT activity remaining % of control (stronger effect = lower value), % at 10 µM; shares compounds with CHT inh;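 active means choline transporter activity left, mean of duplicates at 10 µM, below buffer-only control mean minus 3 SD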;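 further: depolarization triggered by choline at its EC90 following an EC20 pre-addition; 0% = hemicholinium-3 full block and 100% = buffer-only control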
HEK293 CHT ctr – CHT inhibitor counter-screen hit in parental HEK293 cells; shares compounds with CHT inh; membrane potential dye, choline response; active = decrease or increase beyond buffer ±3SD; membrane potential ratio readout (active if shifted either direction beyond buffer ±3SD; no single direction) at 10 µM; 2,400 tested, 4% active; AID 493222;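 further: parental cells lack the transporter so any hit is non-specific; ratio is peak minus trough fluorescence over baseline after EC90 choline challenge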
* hit, by the source's call; i = inactive; · = no result shown. Most compounds without a hit are left out; they make up all but 2% or so of the library.

SMILES	CHT PAM	CHT inh	TAG inh	Kir21 block	CHT inh conf	HEK293 CHT ctr
COc1ccc(NC(=O)CSc2nnc(Cc3ccccc3)c(=O)n2N)cc1OC	i	i	15.1	0.07	·	·
Cc1ccc(CNc2nc(NCc3ccccc3)nc3ccsc23)c(C)c1	·	·	-8.8	·	·	·
O=C(CS(=O)c1ccc(C(F)(F)F)cc1[N+](=O)[O-])Oc1ccccc1 (stereo unspecified)	i	-4.98*	-18.4	-0.77	-5.7%*	i
O=C(NNS(=O)(=O)c1ccc([N+](=O)[O-])cc1)c1ccc2ccccc2c1O	i	-4.98*	2.9	3.56	41.7%*	i
O=C(OCC(=O)N1CCOCC1)c1ccc(F)cc1Cl	i	i	·	-0.07	·	·
O=C(Nc1ccc(S(=O)(=O)NCC2CCCO2)cc1)c1ccc(Cl)cc1[N+](=O)[O-] (stereo unspecified)	i	-15.9*	8.3	-0.59	0.4%*	i
O=C(NC1CCCCCC1)C1c2ccccc2C(=O)N1Cc1ccco1 (stereo unspecified)	i	-5.66*	·	-0.43	i	-8.35*
COc1ccc(Nc2nc3nonc3nc2N2CCCCC2)cc1	i	i	-8.6	-0.41	·	·
C=CCN(c1nc(C)cc(OC)n1)S(=O)(=O)c1ccc(C)cc1	i	i	-14.1	-0.02	·	·
CCn1c(SCC(=O)Nc2nc(-c3ccc(C)cc3)cs2)nnc1-c1ccccc1	i	i	28.4	-0.01	·	·
CC(=O)NC(Cc1cccc(F)c1)C(=O)NC1CCN(C(=O)c2cccc(C)c2)CC1 (stereo unspecified)	i	-7.81*	-34.8	-0.36	i	i
O=C(N/N=C/C=C/c1ccccc1[N+](=O)[O-])c1cc(-c2cccnc2)nc2ccccc12	i	-9.2*	15.5	-0.7	i	i
CC(C)[C@H]1C(=O)Nc2ccccc2N1C(=O)N[C@@H](Cc1ccccc1)C(=O)N[C@H](Cc1ccccc1)C(=O)O	i	-7.2*	·	0.81	i	i
COc1ccc(Cl)cc1NC(=O)C1CCCN(c2ncnc3c2nc2n3CCCCC2)C1 (stereo unspecified)	i	-5.19*	·	-0.67	57.5%*	i
C#CC[N+]1(CC#Cc2cccc(C)c2)CCCCC1	i	-6.75*	-19.4	0.26	38.9%*	i
CCC(CC)NC(=O)COn1nnc2ccc(S(=O)(=O)N3CCOCC3)cc21	i	i	-27.5	1.21	·	·
COC(=O)c1c(SCC(=O)Nc2ccc(C)c(C)c2)nc(=O)[nH]c1C	i	i	-7.9	-0.06	·	·
CC1CCN(S(=O)(=O)c2ccc3c(c2)N(CC(=O)NCCCN2C(C)CCCC2C)C(=O)CO3)CC1 (stereo unspecified)	i	-7.36*	·	-0.86	34.5%*	i
COc1ccccc1C(=O)COC(=O)C(CCSC)NC(=O)COc1ccccc1 (stereo unspecified)	i	i	9.5	0	·	·
CCOc1cc(N2CCOCC2)c(OCC)cc1NC(=O)c1ccc(F)c(S(=O)(=O)N2CCOCC2)c1	·	·	7.6	·	·	·
CC1(C)c2cc(Cl)ccc2-n2c1cc(O)c(-c1ccccc1)c2=O	i	-6.04*	-9.4	-1.09	44.3%*	i
Cc1cccc(NC(=O)c2n[nH]c([N+](=O)[O-])c2Br)c1C	i	-5.03*	-0.4	-0.05	60.6%*	i
CC(C)(C)NC(=O)CSc1ncnc2c1nnn2Cc1ccccc1Cl	i	-6.73*	-20.1	0.56	i	i
CCn1c(-c2ccccc2Cl)nn(CC(=O)Nc2ccc(OC)cc2)c1=S	i	i	-2.8	-0.23	·	·
O=c1[nH]nc(N2CCOCC2)c(=O)[nH]1	i	i	4.2	2.77	·	·
SMILES	CHT PAM	CHT inh	TAG inh	Kir21 block	CHT inh conf	HEK293 CHT ctr
CN(Cc1ccccc1)S(=O)(=O)c1ccc2[nH]cc(C(=O)NCC3CCCO3)c(=O)c2c1 (stereo unspecified)	i	-10.3*	·	·	43.3%*	i
COc1cccc(NC(=O)c2cccnn2)c1	i	i	·	0.02	·	·
CCOc1ccccc1C(=O)NC(C)c1ccc2c(c1)OCO2 (stereo unspecified)	i	-6.36*	·	-1.98	46.3%*	i
CC(Oc1ccccc1F)c1nnc(SCC(=O)NCc2ccc3c(c2)OCO3)o1 (stereo unspecified)	·	·	-6.0	·	·	·
CCn1cc(C(=O)N2CCCCC2)c(=O)c2cc(S(=O)(=O)N3CCC(C)CC3)ccc21	i	-6.17*	·	1.11	33.7%*	i
O=C(CC1CCCCC1)c1c(O)c2ccccc2oc1=O	i	-7.37*	2.9	1.43	44.5%*	4.57*
CCOCCCn1c(=S)[nH]c2cc(C(=O)NCCCN(CC)CC)ccc2c1=O	i	i	-2.2	-2.01	·	·
O=C(NC1CC1)c1ccc2nc([C@@H]3O[C@H](CO)[C@H](O)[C@H](O)[C@H]3O)[nH]c2c1	·	·	6.9	·	·	·

Screening data as filed in PubChem.
